Hits are enriched below; roughly 0.71% of the tested compounds scored in any of these assays.
TexasRed fluor: Total Fluorescence Counterscreen for Inhibitors of the Interaction of Thyroid Hormone Receptor and Steroid Receptor Coregulator 2 | TRb/SRC2 Texas Red total fluorescence interference | Potency, µM (series often up to 106 µM), for inactives: at the highest dose fluorescence change, negative = quenching | actives 0.29% (n = 280,000); active = well fitted curve in either direction with a large enough effect; inconclusive = small, poorly fitted or top-dose-only effect; note: % is set by controls: 0 for no effect and ±100 for the full control effect
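Human TRβ ligand-binding domain (0.6 uM) and Texas Red SRC2 peptide (20 nM) in Tris buffer with 1 uM T3 and 5% DMSO were incubated with pinned compound for 5 hr at ambient temperature. Total fluorescence was computed as S + 2P (555/632 nm).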
ERG-DNA inh: qHTS for Small Molecule Inhibitors of the ERG Ets/DNA interaction; fluorescence polarization, His-ERG Ets domain / labelled DNA; Transcriptional regulator ERG (Homo sapiens), P11308; actives 0.028% (n = 370,000); Potency, µM (highest dose often 76.9 µM), for inactives: at the highest dose FP activity, negative = inhibition, usual class: inhibitors; active = well fitted inhibition curve with a large enough effect in the polarisation, with a control signal flat; inconclusive = small, poorly fitted or top-dose-only effect, or effect the other way, or a change in a side signal; inactive = no such curve, though single readings can be large or run the other way; the % refers to the polarisation;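 note: polarization taken with two DNA probes labelled with fluorescein and Texas red; % of control where 0% means no effect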
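His-tagged ERG Ets domain (1 uM in the protein solution; 300mM KCl, 50mM Tris-HCl, 1mM EDTA, 1mM DTT, pH 7.5) received compound, then a probe mix of 5 nM fluorescein-DNA and 100nM Texas-615-DNA. Fluorescence polarization was read for both dyes.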
GoLoco inh red: qHTS Assay for Inhibitors of RGS12 GoLoco Motif Activity (Red Fluorophore); Gai1:RGS12 GoLoco peptide FP, rhodamine, 10 min; Potency, µM (titrated, usually from 61.6 µM), for inactives: top-dose activity, negative = inhibition, hits mostly inhibitors; actives 0.44% (n = 230,000); AID 880, 2007; active = well fitted inhibition curve with a large enough effect, not every such curve was filed as active; inactive = no such curve, though single readings can be large or run the other way; note: % is set by controls: 0 for no effect and ±100 for the full control effect; nearly all actives have a fitted effect of over 30% in size
Target sequence (P63096 whole entry, looked up): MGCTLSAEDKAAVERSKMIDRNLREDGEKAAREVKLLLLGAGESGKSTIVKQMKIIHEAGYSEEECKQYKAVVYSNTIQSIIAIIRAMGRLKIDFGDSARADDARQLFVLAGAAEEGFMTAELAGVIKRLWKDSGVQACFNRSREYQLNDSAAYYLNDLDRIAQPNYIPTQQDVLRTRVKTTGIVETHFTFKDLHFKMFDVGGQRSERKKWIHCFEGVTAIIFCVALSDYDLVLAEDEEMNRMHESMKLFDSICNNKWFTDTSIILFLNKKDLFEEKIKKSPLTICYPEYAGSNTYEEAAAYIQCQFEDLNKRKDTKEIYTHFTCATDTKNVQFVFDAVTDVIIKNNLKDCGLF
TRb SRC2 PPI: qHTS for Inhibitors of the Interaction of Thyroid Hormone Receptor and Steroid Receptor Coregulator 2. AID 1469, 2008. TRbeta-SRC2 peptide binding, fluorescence polarization; receptor liganded with 1 µM T3. actives 0.065% (n = 280,000). Potency, µM (highest dose often 106 µM), for inactives: at the top dose activity change, negative = inhibition, usual class: inhibitors;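 note: plate controls were bound peptide for no effect and peptide without receptor for full effect; nearly all actives have a fitted effect of over 50% in size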
Target sequence (P10828 whole entry, looked up): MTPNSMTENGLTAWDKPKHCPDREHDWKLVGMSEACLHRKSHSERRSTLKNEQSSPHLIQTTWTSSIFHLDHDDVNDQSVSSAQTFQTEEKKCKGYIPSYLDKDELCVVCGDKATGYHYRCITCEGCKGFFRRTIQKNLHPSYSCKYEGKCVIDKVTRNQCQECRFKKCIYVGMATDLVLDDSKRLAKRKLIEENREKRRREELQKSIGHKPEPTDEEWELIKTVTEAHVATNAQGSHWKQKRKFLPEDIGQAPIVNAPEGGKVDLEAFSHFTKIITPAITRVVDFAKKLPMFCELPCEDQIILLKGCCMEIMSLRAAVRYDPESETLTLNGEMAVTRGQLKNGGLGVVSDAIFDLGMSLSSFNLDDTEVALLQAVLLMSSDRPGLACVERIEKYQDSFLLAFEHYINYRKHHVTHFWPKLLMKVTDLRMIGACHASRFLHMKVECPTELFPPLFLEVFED
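A fluorescence polarization screen tested compounds at multiple concentrations against complex formation between 0.6 uM TRb ligand-binding domain and 20 nM Texas Red SRC2 peptide, with 1 uM T3 present; readout after 5 hr.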
BLM inh: qHTS Assay for Inhibitors of Bloom's syndrome helicase (BLM). RecQ-like DNA helicase BLM (Homo sapiens), P54132. recombinant BLM DNA unwinding, fluorescence dequenching. Potency, µM (titrated, usually from 56.1 µM), inactives show at the highest dose activity change, negative = inhibition, most hits filed as inhibitors. actives 0.2% (n = 350,000). AID 2528, 2010;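 note: plate controls were vehicle for no effect and no enzyme for full effect; nearly all actives have a fitted effect of over 35% in size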
RECQ1 inh-1: qHTS Assay for Inhibitors of RecQ-Like Dna Helicase 1 (RECQ1); ATP-dependent DNA helicase Q1 (Homo sapiens), P46063; RECQ1 DNA unwinding, red fluorescence kinetic read; Potency, µM (series often up to 57.3 µM), for inactives: at the top dose activity, negative = inhibition, usual class: inhibitors; actives 0.54% (n = 240,000);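 note: plate controls were vehicle for no effect and no enzyme for full effect; nearly all actives have a fitted effect of over 30% in size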
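RECQ1T1 50 nM; forked duplex (20 bp + 30-nt ss tails) 200 nM, ATP 2 mM final; pH 8.0, 2 mM MgCl2, 2.5 ug/ml poly(dI-dC); 15 min compound preincubation; discontinuous kinetic read over 2 h at RT.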
RECQ1 conf: Confirmation qHTS Assay for Inhibitors of RecQ-Like Dna Helicase 1 (RECQ1); shares compounds with RECQ1 inh-1; RECQ1 helicase DNA unwinding, fluorescence; Potency, µM (top dose mostly 229 µM), inactives show top-dose activity change, negative = inhibition, usual class: inhibitors; actives 28% (n = 610); AID 2708, 2010; note: % is set by controls: 0 for no effect and ±100 for the full control effect; nearly all actives have a fitted effect of over 45% in size
RECQ1 ADP FP: Counterscreen for RECQ1 Inhibitors: ADP Fluorescence Polarization Displacement Assay. shares compounds with RECQ1 inh-1. ADP fluorescence polarization displacement counterscreen. Potency, µM (titrated, usually from 228 µM), for the others: at the top dose activity change, negative = inhibition, hits mostly inhibitors. actives 27% (n = 530); note: % is set by controls: 0 for no effect and ±100 for the full control effect; nearly all actives have a fitted effect of over 45% in size
RECQ1 inh-2: Confirmation qHTS Assay for Inhibitors of RecQ-Like Dna Helicase 1 (RECQ1) - Round 2 Cherry Picks | AID 504841, 2011 | actives 15% (n = 1,100) | shares compounds with RECQ1 inh-1 | recombinant RECQ1 DNA unwinding, red fluorescence | Potency, µM (highest dose often 119 µM), inactives show at the top dose activity, negative = inhibition, actives largely listed as inhibitors; note: % is set by controls: 0 for no effect and ±100 for the full control effect; nearly all actives have a fitted effect of over 50% in size
* marks the source's active call; other numbers are inactive results; i = inactive; ? = inconclusive; nt = no result shown; + = active, no number; [ ] = dose if it differs, or a comment. Unless noted, calls come from the whole dose curve; as a rule, active = well fitted curve in the direction sought with a large enough effect; inconclusive = small, poorly fitted or top-dose-only effect, or another doubt; inactive = no such curve, though single readings can be large; an effect the other way counts as inactive or inconclusive. Potency is the fitted concentration of half-maximal effect.

SMILES | TexasRed fluor | ERG-DNA inh | GoLoco inh red | TRb SRC2 PPI | BLM inh | RECQ1 inh-1 | RECQ1 inh-2 | others
NCC(=O)NC1(C(=O)O)CCCC1 | nt | nt | 2.7%[14.2 µM] | nt | nt | nt | nt
CCCOc1ccc(Cc2nn3c(=O)/c(=C/c4ccco4)sc3nc2=O)cc1 | -11.4% | -7.6% | 13.2% | -5.3% | -4.3% | 25.1µM* | ?
CC(=O)c1ccc2c(c1)C1C=CCC1C(c1ccncc1)N2 (configuration not stated) | -5.2% | 20.6% | 102.6% | 4.8% | -28.7% | ? | 36.4%
Cc1cc2nc(C)c(Cl)c(=O)n2[nH]1 | -1.1% | 62.6% | -1.6% | -1.8% | -4.4% | ? | -2.9%
Nc1ccc(C(=O)OCC(=O)N2c3ccccc3Sc3ccccc32)cc1[N+](=O)[O-] | -1.3% | 3.5% | -2.4% | 1.5% | -11.2% | 28.2µM* | -9.7%
O=C(NCc1cccs1)c1ccc(CSc2nc3ccncc3n2Cc2cccc(F)c2)cc1 | -3.0% | 3.7% | nt | 9.1% | -7.5% | nt | nt
CN1CC(O)C2=CC(=O)C(=O)C=C21 (configuration not stated) | ? | nt | 3.55µM* | -23.7% | nt | 2.82µM* | nt | RECQ1 conf=+;RECQ1 ADP FP=10µM*
Cc1ccc(CSCC(=O)N/N=C/c2ccc(OCC(=O)Nc3ccc(C)cc3)cc2)cc1 | -14.7% | 6.6% | 76.2% | 27.5% | -25.3% | -5.4% | nt
Cc1ccc(C)n1-c1sc2c(c1C(=O)O)CCCC2 | -1.1% | 8.7% | -25.8% | -1.6% | -17.7% | 12.6µM* | 8.91µM* | RECQ1 conf=56.2µM*;RECQ1 ADP FP=?
COc1cccc([C@@H]2Oc3ccc(Br)cc3[C@H](O)[C@H]2O)c1 | 0.9% | nt | 0.3% | 0.3% | -3.4% | 5.5% | nt
O=C(Cn1cc[n+](CC(=O)c2ccc(Cl)cc2Cl)c1)c1ccc(Cl)cc1Cl | 0.6% | 10.7% | 7.9% | -6.4% | 3.4% | -6.2% | nt
O=C(c1ccc(Nc2nccc(-c3cc4ccccc4s3)n2)cc1)N1CCC(N2CCCC2)CC1 | -11.4% | nt | nt | 16.1% | ? | ? | 25.1µM*
O=C(O)CN(CC(=O)O)Cc1cc2c(-c3ccccc3C(=O)O)c3cc(CN(CC(=O)O)CC(=O)O)c(=O)cc-3oc2cc1O | 39.8µM*[fluorescent] | nt | -111.7% | 6.31µM* | 15.8µM* | 28.2µM* | nt | RECQ1 conf=112µM*;RECQ1 ADP FP=0.141µM*
O=C(O)c1cc(-c2ccco2)nn1-c1cccc(Cl)c1 | 1.8% | 9.9% | 10.8% | 6.1% | 44.2% | 25.1µM* | ?
CC1CCc2nc3ccc(S(=O)(=O)N4CCC(C(=O)N5CCCCC5)CC4)cc3c(C(=O)O)c2C1 (configuration not stated) | 0.7% | 3.7% | 12.4% | 0.4% | 1.7% | -3.6% | nt
Cc1ccc(/C=C/C(=O)c2nc3ccccc3[nH]2)cc1 | -2.2% | 7.8% | 1.3% | 14.5% | -21.1% | 10µM* | -28.5% | RECQ1 conf=2.0%[114 µM];RECQ1 ADP FP=-14.3%[91.9 µM]
c1ccc2c[n+](Cc3ccnc4ccccc34)ccc2c1 | nt | nt | -41.8%[14.2 µM] | nt | nt | nt | nt
O=C(Oc1ccccc1)N1CCC[C@@]2(CCN(c3ccncc3)C2)C1 | nt | nt | -0.7% | nt | -7.1% | -4.3% | nt
CC(=O)[C@]1(O)Cc2c(O)c3c(c(O)c2[C@@H](O[C@H]2C[C@H](N)[C@H](O)[C@H](C)O2)C1)C(=O)c1c(O)cccc1C3=O | 44.7µM*[fluorescent] | nt | 0.794µM* | 22.4µM* | 28.2µM* | 28.2µM* | nt | RECQ1 conf=100µM*;RECQ1 ADP FP=0.891µM*
CC/C=C\CCOC(=O)c1ccccc1O | -2.4%[201 µM] | nt | nt | -3.5%[201 µM] | nt | nt | nt
N#C/C(=C\c1ccc(-c2ccc(C(=O)O)cc2)o1)c1nc2ccccc2[nH]1 | ? | 2.2% | 56.1% | -6.4% | -13.2% | ? | ?
CCCc1nc2ccccc2c(C(=O)OCC(=O)Nc2c(C)n(C)n(-c3ccccc3)c2=O)c1CC | -4.6% | 14.4% | -8.9% | -7.2% | 1.4% | -10.6% | nt | RECQ1 conf=11.8%;RECQ1 ADP FP=14.1%
O=C(CCS(=O)(=O)c1ccc(Br)cc1)Nc1ccc(Br)cc1F | 0.5% | -10.5% | 3.2% | 9.1% | -8.0% | 35.5µM* | ?
CCOc1ccc(/C=C/C(=O)c2cc(Br)ccc(=O)c2O)cc1 | -12.1% | 9.6% | 12.9% | -4.5% | -17.2% | 22.4µM* | ?
O=C1CSC(=S)N1/N=C/c1ccc(O)c(O)c1O | -15.7% | 62.5% | 80.9% | 12.1% | ? | 2.24µM* | nt | RECQ1 conf=?
SMILES | TexasRed fluor | ERG-DNA inh | GoLoco inh red | TRb SRC2 PPI | BLM inh | RECQ1 inh-1 | RECQ1 inh-2 | others
N#CC(C#N)=C1C=C2C=C(N3CCOCC3)CCC2CC1 (configuration not stated) | 0.9% | 86.3% | 71.6% | 6.3% | -22.3% | i | nt
C[C@H]1c2cccc(O)c2C(O)=C2C(=O)[C@]3(O)C(O)=C(C(N)=O)C(=O)[C@@H](N(C)C)C3[C@@H](O)C21 (some centres not stated) | nt | -5.6% | nt | nt | nt | nt | nt
Cc1ccc2c(c1)-c1onc(C(=O)N(C)c3ccc(F)cc3)c1CO2 | -23.7% | -2.9% | nt | 1.0% | -9.9% | nt | nt
COc1ccc(Nc2ccc(OC)cc2)cc1 | 12.1% | -9.8% | -37.0% | ? | -6.4% | 5.62µM* | -25.4% | RECQ1 conf=?;RECQ1 ADP FP=20µM*
O=C(N/C=C/c1ccco1)NCc1ccccc1 | -3.1% | -6.3% | 35.2% | 3.9% | -9.5% | ? | -27.0%
CC(=O)Nc1ccc(S(=O)(=O)N2CCCCC2C(=O)O)cc1 (configuration not stated) | 0.4% | -13.5% | 7.0% | -2.1% | 0.3% | i | nt
CC(N)(C(=O)O)c1ccc(P(=O)(O)O)cc1 (configuration not stated) | 0.1% | nt | -5.3% | 5.0% | nt | i | nt
